# Cruzain inh noDet – blocks cruzain activity in detergent-free assay | 2.3% of 200,000 active | Potency, µM, for inactives: max response, negative = inhibition, usual class: inhibitors | AID 1476 | purified cruzain, Z-FR-AMC fluorescence, no detergent | P25779;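 also: plate controls were enzyme without inhibitor for no effect and buffer without enzyme for full effect; nearly all actives have a fitted effect of over 40% in size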
# Target sequence (P25779 123-467 limits assumed): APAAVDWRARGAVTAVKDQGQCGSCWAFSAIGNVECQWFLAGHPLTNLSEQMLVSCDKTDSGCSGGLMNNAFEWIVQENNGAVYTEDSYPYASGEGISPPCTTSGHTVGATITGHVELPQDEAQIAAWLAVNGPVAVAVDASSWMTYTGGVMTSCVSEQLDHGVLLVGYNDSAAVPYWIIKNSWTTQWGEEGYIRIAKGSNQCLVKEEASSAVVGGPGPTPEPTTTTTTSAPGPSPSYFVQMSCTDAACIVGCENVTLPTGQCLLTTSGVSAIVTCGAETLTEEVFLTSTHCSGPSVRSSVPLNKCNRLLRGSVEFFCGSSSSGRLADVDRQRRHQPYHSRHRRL
#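 Purified cruzain at 1.5 nM, pre-incubated 15 min with compound at room temperature in 100 mM sodium acetate pH 5.5, 5 mM DTT, 0.00005% Triton X-100. Reaction started with 2 uM Z-FR-AMC; AMC fluorescence increase over 60 s gives rate.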
# Cruzain Triton – cruzain (T. cruzi) inhibition with detergent; P25779; purified cruzain, Z-FR-AMC fluorescence, 0.01% Triton; Potency, µM, inactives show max response, negative = inhibition, most hits filed as inhibitors; 0.43% of 200,000 active; AID 1478;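 also: plate controls were neutral wells for no effect and buffer without enzyme for full effect; nearly all actives have a fitted effect of over 40% in size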
#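 Enzyme 1.5 nM, Z-FR-AMC 2 uM, NaOAc 100 mM pH 5.5, DTT 5 mM, Triton X-100 0.01%; 15 min RT compound preincubation; kinetic ex360/em450, 60 s delta.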
# Numbers without * were called inactive; ? = inconclusive. Hits are enriched below; roughly 2.5% of the tested compounds scored in any of these assays. Calls follow the shape of the dose curve; as a rule, active = well fitted curve in the direction sought with a large enough effect; inconclusive = small, poorly fitted or top-dose-only effect, or another doubt; inactive = no such curve, though single readings can be large; an effect the other way counts as inactive or inconclusive. Potency is read from the fitted curve at half-maximal effect.
SMILES,Cruzain inh noDet,Cruzain Triton
Cc1cc(C(=O)CN2C(=O)NC3(CCCc4ccccc43)C2=O)c(C)n1Cc1ccccc1 (stereo unspecified),25.1µM*,-3.5%
Cc1ccc(C(=O)N/N=C/c2cc(C)n(-c3ccc(Br)cc3)c2C)cc1[N+](=O)[O-],20µM*,1.8%
Cc1cccc(NC(=O)CNc2cc(C)ccc2C)c1,20µM*,-4.6%
COC(=O)C1=C(C)NC(=S)NC1c1ccc(-c2cccc(Cl)c2)o1 (stereo unspecified),25.1µM*,-7.3%
CCNc1ccc(C(=O)OCC(=O)NCc2ccc(C)cc2)cc1[N+](=O)[O-],1.9%,-3.9%
CN(C)S(=O)(=O)c1ccc(C(=O)NCCSc2c(-c3ccc(Br)cc3)[nH]c3ccccc23)cc1,25.1µM*,0.5%
Cc1ccc(NC(=O)c2c(NC(=O)C(F)(F)F)sc3c2CCCCC3)cc1,-24.7%,-5.7%
O=C(Cn1c(=O)n(Cc2ccc3c(c2)OCO3)c(=O)c2ccc(C(=O)NC3CCCCC3)cc21)Nc1ccccc1F,12.6µM*,-0.3%
COc1ccc(C(=O)OC(C(=O)c2ccccc2)c2ccccc2)cc1 (stereo unspecified),-8.8%,-0.8%
CCOC(=O)C1=NN(c2ccccc2)C2(S1)SC(C(C)=O)=C(C)N2c1ccccc1 (stereo unspecified),9.9%,-3.4%
COc1ccccc1Cn1c(=O)c2ccccc2n2c(SCc3csc(C)n3)nnc12,2.8%,-3.2%
CC(=O)N1c2ccc(S(=O)(=O)NCc3ccc(Cl)cc3)cc2CC1C (stereo unspecified),5.5%,-4.0%
CC(C)[C@H](NC(=O)c1ccccc1)C(=O)OCc1nc2scc(-c3ccccc3)c2c(=O)[nH]1,?,-5.9%
C=C(C[C@]1(C(=O)OC)CC2(CC=C(C)C)C(=O)C(C(=O)CC(C)C)=C(O)C(CC=C(C)C)(C1)C2=O)C(=O)OC (stereo partly specified),?,-2.9%
Cc1nn(-c2ccccc2)c(N2CCCC2)c1/C=N/NC(=O)c1cc(-c2cccnc2)nc2ccccc12,24.1%,-6.8%
O=S(=O)(O)c1cc(O)c2c(N=Cc3ccccc3O)cc(S(=O)(=O)O)cc2c1,-4.9%,1.2%
CCOC(=O)c1[nH]c2ccccc2c1NC(=O)c1cc(OC)cc(OC)c1,-0.7%,-12.1%
COc1ccc(C)cc1NC(=O)CN1CCN(S(=O)(=O)c2ccc(Cl)cc2)CC1,24.7%,-1.6%
O=C(OCc1nc2scc(-c3ccccc3)c2c(=O)[nH]1)c1cccc([N+](=O)[O-])c1,25.1µM*,-6.6%
Cc1cccc(OCC(=O)NC(Cc2ccccc2)C(=O)O)c1 (stereo unspecified),4.4%,-2.5%
CCOC(=O)c1c(NC(=O)CSc2nc3ccccc3c(=O)n2-c2ccc(F)cc2)sc(C(C)=O)c1C,7.94µM*,-4.9%
O=C(CN1CCCC(O)C1)N1c2ccccc2Sc2ccc(C(F)(F)F)cc21 (stereo unspecified),-2.1%,3.1%
COc1cccc(/C=C/C(=O)OCC(=O)c2cc(C)n(CC3CCCO3)c2C)c1OC (stereo unspecified),12.7%,-6.2%
c1ccc(CNc2oc(-c3ccccc3)nc2-c2cccc3ccccc23)cc1,15.8µM*,-2.1%
CCOc1cc(/C=N/NC(=O)CSc2nnc(C)s2)ccc1OCc1ccccc1Cl,13.6%,-2.1%
SMILES,Cruzain inh noDet,Cruzain Triton
CC(C)c1ccc(O)c(O)c(=O)c1 (tested in a mixture with another compound),-1.6%,-3.6%
COc1cc(OC)c2c(-c3cccc(-c4ccc(N(C)C)cc4)c3)cc(=O)oc2c1,31.6µM*,3.2%
Cn1c(SCC(=O)Nc2ccccc2)nc(O)cc1=O,-10.5%,-3.7%
CCOC(=O)C1CCCN(S(=O)(=O)c2cc(-c3onc(C)c3C)ccc2OC)C1 (stereo unspecified),?,-1.9%
CCc1ccccc1-n1nnc(-c2nsc(NC(=O)c3ccc(C)c(C)c3)n2)c1C,-24.7%,-2.3%
Cc1cc(C)cc(-c2cc3c(c(-c4c(O)c(-c5cc(C)cc(C)c5)cc5c4CCCC5)c2O)CCCC3)c1,15.8µM*,0.6%
Cc1cc(C)c(-c2csc(NC(=O)c3cc([N+](=O)[O-])ccc3N3CCOCC3)n2)c(C)c1,-14.4%,-3.6%
O=C(CN1C(=O)c2ccccc2C1=O)[C@@H](O)CN1C(=O)c2ccccc2C1=O,-6.6%,-1.9%
N#CC1=C2N=C(N)c3c(sc4c3CCCCC4)N2C2=C(C(=O)CCC2)C1c1ccccc1 (stereo unspecified),25.1µM*,-1.1%
N#CCCCC[N+]12CN3CN(CN(C3)C1)C2,2.2%,1.2%
Cc1nn(-c2ccc(N3CCCCC3)nn2)c(C)c1CCC(=O)NCc1ccc(Cl)cc1,?,3.9%
CC1=C/C(=N/O)C([C@H]2C=C(C)CC(C)(C)[C@@H]2O)C(C)(C)C1 (stereo partly specified),2.7%,-3.9%
O=C(NCCc1cn2ccccc2n1)C1CCCCC1,15.8µM*,-4.3%
COc1ccc(C2Nc3ccccc3C(=O)N2Cc2ccco2)cc1COc1ccccc1F (stereo unspecified),25.1µM*,-7.4%

# Screens deposited in PubChem BioAssay by National Center for Advancing Translational Sciences (NCATS).
